Test results taken from PubChem BioAssay (NCI).
Values joined by “and” are separate entries in the source; they are usually repeats but may differ in a detail not shown here. Equal entries are not always repeated. This is part of a sample that, as a whole, favours compounds with a hit. Of some 79,000 tested, about 15% had one in any assay. A structure can be active in one record and inactive in another. Active and inactive are the calls of the source. Rule as the data show it: active = growth inhibition above about 70%; inactive = the rest.

Experiments:
[1] = NCI Yeast Anticancer Drug Screen. Data for the rad50 strain (AID 155);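 also: 0% = growth of vehicle-only cultures of the same strain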; details: S. cerevisiae rad50 strain growth inhibition, stronger effect = higher value
In short: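 Inhibition values express reduced yeast growth in compound-treated cultures relative to vehicle-treated controls.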

[2] = NCI Yeast Anticancer Drug Screen. Data for the mec2-1 strain (AID 157); details: S. cerevisiae mec2-1 strain, stronger effect = higher value
In short: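 Yeast mec2-1 mutant treated with compound. Readout: growth inhibition vs vehicle controls.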

[3] = NCI Yeast Anticancer Drug Screen. Data for the sgs1 mgt1 strain (AID 161);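 also: 0% = growth of cultures given vehicle only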; details: S. cerevisiae sgs1 mgt1 strain, stronger effect = higher value
In short: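 Read-out: growth inhibition vs vehicle controls. Cells: mutant yeast strain deficient in DNA damage repair.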

[4] = NCI Yeast Anticancer Drug Screen. Data for the cln2 rad14 strain (AID 165);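 also: 0% = growth equal to vehicle treated cultures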; details: S. cerevisiae cln2 rad14 strain, stronger effect = higher value
In short: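 cln2 rad14 yeast strain; compound exposure; growth inhibition read vs vehicle controls.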

[5] = NCI Yeast Anticancer Drug Screen. Data for the bub3 strain (AID 167); details: S. cerevisiae bub3 mutant strain, stronger effect = higher value
In short: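 Steps: expose the mutant yeast strain to compound; grow alongside vehicle-treated cultures; measure growth; express inhibition against the vehicle cultures.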

[6] = NCI Yeast Anticancer Drug Screen. Data for the mlh1 rad18 strain (AID 175); details: S. cerevisiae mlh1 rad18 strain growth inhibition, stronger effect = higher value
In short: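 Yeast w/ defined DNA-repair lesions; compound exposure; growth vs vehicle controls → % inhibition.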

[7] = at 5.0 µM (retest, dose inferred, filed as 0.5)
[8] = at 50.0 µM (retest, dose inferred, filed as 5.0)

Measured: growth inhibition

CC1(C)N=C(N)N=C(N)N1CCCOc1ccc(NC(=O)c2ccc(S(=O)(=O)F)cc2)cc1
inactive: [1]; [7] -3% | [1]; [8] 12% | [1]; at 50.0 µM 20.2% | [2]; [7] -6% | [2]; [8] 30% | [2]; at 50.0 µM 49.5% | [3]; [7] -2% | [3]; [8] 15% | [3]; at 50.0 µM 47.8% | [4]; [7] -3% | [4]; [8] 0% | [4]; at 50.0 µM -9% | [5]; [7] -8% | [5]; [8] -4% | [5]; at 50.0 µM -8.15% | [6]; [7] -5% | [6]; [8] 7% | [6]; at 50.0 µM 21.4%

COc1ccc(NP(=S)(Nc2ccc(OC)cc2)c2ccccc2)cc1
inactive: [1]; [7] 2% | [1]; [8] 54% | [1]; at 50.0 µM 55% | [2]; [7] -2% | [2]; [8] 57% | [2]; at 50.0 µM 58.1% | [3]; [7] 6% | [3]; [8] 65% | [3]; at 50.0 µM 49.6% | [4]; [7] 3% | [4]; [8] 51% | [4]; at 50.0 µM 68.2% | [5]; [7] -1% | [5]; at 50.0 µM 67.6% | [6]; [7] 5% | [6]; [8] 58% | [6]; at 50.0 µM 28.9%
active: [5]; [8] 78%

CC(C)CCC[C@@H](C)[C@H]1CC[C@H]2[C@@H]3CC[C@H]4C[C@H](NCCCl)CC[C@]4(C)[C@H]3CC[C@]12C
inactive: [1]; [7] 28% | [1]; [8] 36% | [1]; at 50.0 µM 52% | [2]; [7] 15% | [2]; [8] 26% | [2]; at 50.0 µM 43.6% | [3]; [7] 40% | [3]; [8] 68% | [3]; at 50.0 µM 49.1% | [4]; [7] 28% | [4]; [8] 7% | [4]; at 50.0 µM 51% | [5]; [7] 45% | [5]; [8] 49% | [5]; at 50.0 µM 42.2% | [6]; [7] 22% | [6]; [8] 27% | [6]; at 50.0 µM 55%

CC(C)=[CH][Sb]([Br])([CH]=C(C)C)([CH]=C(C)C)[c]1ccccc1
inactive: [1]; [7] -9% | [1]; [8] 8% | [1]; at 50.0 µM 56.5% | [2]; [7] -14% | [2]; [8] 27% | [2]; at 50.0 µM 45.8% | [3]; [7] -14% | [3]; [8] 16% | [3]; at 50.0 µM 32.5% | [4]; [7] -19% | [4]; [8] 6% | [4]; at 50.0 µM -11.8% | [5]; [7] -3% | [5]; [8] 22% | [5]; at 50.0 µM 64.9% | [6]; [7] -11% | [6]; [8] 10% | [6]; at 50.0 µM 40.5%

Cc1c([C@H](C)[C@@H]2NC[C@@H](C)C[C@H]2O)ccc2c1C[C@H]1[C@H]2CC=C2C[C@@H](O)CC[C@@]21C
71% (active) and 36% (inactive): [1]; [8]
86.2% (active) and 19.4% (inactive): [5]; at 50.0 µM
inactive: [1]; [7] 10% and -5% | [2]; [7] -1% | [2]; [8] 52% and 0% | [3]; [7] 7% and -12% | [4]; [7] -6% and -7% | [4]; [8] 58% and 8% | [5]; [7] 11% and -18% | [6]; [7] 2% and 0% | [6]; [8] 59% and 40%
85% (active) and 6% (inactive): [3]; [8]
active: [1]; at 50.0 µM 84.3% and 88.5% | [2]; at 50.0 µM 75.2% and 79.2% | [3]; at 50.0 µM 76.8% and 86.2% | [4]; at 50.0 µM 77.3% and 82.8% | [6]; at 50.0 µM 85% and 87.5%
74% (active) and 1% (inactive): [5]; [8]

O=C(O)CP(=O)(c1ccccc1)c1ccccc1.O=C(O)CP(=O)(c1ccccc1)c1ccccc1.[Cd]
inactive: [1]; [7] 33% | [2]; [7] 40% | [2]; [8] 51% | [2]; at 50.0 µM 42.6% | [3]; [7] 11% | [3]; [8] 47% | [3]; at 50.0 µM 56% | [4]; [7] -3% | [4]; [8] 48% | [4]; at 50.0 µM 58.9% | [5]; [7] 4% | [5]; [8] 43% | [5]; at 50.0 µM 26.9% | [6]; [7] 17% | [6]; [8] 57% | [6]; at 50.0 µM 57.8%
active: [1]; [8] 88% | [1]; at 50.0 µM 83.4%

CC(O[Si](c1ccccc1)(c1ccccc1)C(C)(C)C)[C@H](NC(=O)OC(C)(C)C)C(=O)O (some centres undefined)
active: [1]; at 50.0 µM 86% | [2]; [8] 97% | [2]; at 50.0 µM 86.3% | [3]; at 50.0 µM 88% | [4]; [8] 98% | [4]; at 50.0 µM 89.6% | [5]; [8] 95% | [6]; at 50.0 µM 92.9%
inactive: [1]; [7] -13% | [1]; [8] 58% | [2]; [7] -4% | [3]; [7] 13% | [3]; [8] 47% | [4]; [7] -15% | [5]; [7] -9% | [5]; at 50.0 µM 55.5% | [6]; [7] 1% | [6]; [8] 68%

C=CO/C(C)=C(\[Se]c1ccccc1)C(C)=O
inactive: [1]; [7] 4% | [2]; [7] 3% | [3]; [7] 7% | [4]; [7] -10% | [4]; [8] 38% | [4]; at 50.0 µM 57% | [5]; [7] -8% | [5]; [8] 65% | [6]; [7] 6%
active: [1]; [8] 89% | [1]; at 50.0 µM 93.4% | [2]; [8] 91% | [2]; at 50.0 µM 85.9% | [3]; [8] 89% | [3]; at 50.0 µM 91.8% | [5]; at 50.0 µM 75% | [6]; [8] 91% | [6]; at 50.0 µM 91%
